Targets with a hit are over-represented here; the source holds about 8,800 in all. About 0.5% of all pairs of compound and target were hits. Unmarked numbers belong to inactive results.

Chain of UniProt P10646 (P10646 whole entry, looked up): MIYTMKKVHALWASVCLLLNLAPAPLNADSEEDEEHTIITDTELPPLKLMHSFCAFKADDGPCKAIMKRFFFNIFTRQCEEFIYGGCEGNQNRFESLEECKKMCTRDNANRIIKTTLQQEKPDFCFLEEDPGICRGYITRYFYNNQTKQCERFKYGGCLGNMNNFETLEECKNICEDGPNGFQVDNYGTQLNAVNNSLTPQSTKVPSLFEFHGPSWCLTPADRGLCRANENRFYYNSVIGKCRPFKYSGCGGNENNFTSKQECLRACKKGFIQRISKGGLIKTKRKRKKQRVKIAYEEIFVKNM
Chain of UniProt P62328 (P62328 whole entry, looked up): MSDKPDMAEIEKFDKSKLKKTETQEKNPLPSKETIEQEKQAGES
Chain of UniProt O60637 (O60637 whole entry, looked up): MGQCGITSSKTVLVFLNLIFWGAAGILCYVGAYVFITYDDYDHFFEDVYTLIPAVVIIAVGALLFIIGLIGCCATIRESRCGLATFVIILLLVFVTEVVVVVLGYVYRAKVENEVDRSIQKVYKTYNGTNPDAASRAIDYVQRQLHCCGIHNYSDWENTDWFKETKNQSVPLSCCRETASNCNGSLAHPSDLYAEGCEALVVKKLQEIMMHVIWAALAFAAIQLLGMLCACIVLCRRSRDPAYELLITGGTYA
Chain of UniProt P06753 (P06753 whole entry, looked up): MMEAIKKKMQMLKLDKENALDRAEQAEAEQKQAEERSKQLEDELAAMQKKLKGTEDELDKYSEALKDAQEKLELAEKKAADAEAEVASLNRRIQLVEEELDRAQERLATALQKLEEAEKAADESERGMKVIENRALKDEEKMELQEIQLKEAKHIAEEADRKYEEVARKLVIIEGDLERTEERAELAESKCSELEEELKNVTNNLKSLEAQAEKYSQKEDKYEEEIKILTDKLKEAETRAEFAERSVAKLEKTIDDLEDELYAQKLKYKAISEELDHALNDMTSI
Chain of UniProt O95271 (O95271 whole entry, looked up): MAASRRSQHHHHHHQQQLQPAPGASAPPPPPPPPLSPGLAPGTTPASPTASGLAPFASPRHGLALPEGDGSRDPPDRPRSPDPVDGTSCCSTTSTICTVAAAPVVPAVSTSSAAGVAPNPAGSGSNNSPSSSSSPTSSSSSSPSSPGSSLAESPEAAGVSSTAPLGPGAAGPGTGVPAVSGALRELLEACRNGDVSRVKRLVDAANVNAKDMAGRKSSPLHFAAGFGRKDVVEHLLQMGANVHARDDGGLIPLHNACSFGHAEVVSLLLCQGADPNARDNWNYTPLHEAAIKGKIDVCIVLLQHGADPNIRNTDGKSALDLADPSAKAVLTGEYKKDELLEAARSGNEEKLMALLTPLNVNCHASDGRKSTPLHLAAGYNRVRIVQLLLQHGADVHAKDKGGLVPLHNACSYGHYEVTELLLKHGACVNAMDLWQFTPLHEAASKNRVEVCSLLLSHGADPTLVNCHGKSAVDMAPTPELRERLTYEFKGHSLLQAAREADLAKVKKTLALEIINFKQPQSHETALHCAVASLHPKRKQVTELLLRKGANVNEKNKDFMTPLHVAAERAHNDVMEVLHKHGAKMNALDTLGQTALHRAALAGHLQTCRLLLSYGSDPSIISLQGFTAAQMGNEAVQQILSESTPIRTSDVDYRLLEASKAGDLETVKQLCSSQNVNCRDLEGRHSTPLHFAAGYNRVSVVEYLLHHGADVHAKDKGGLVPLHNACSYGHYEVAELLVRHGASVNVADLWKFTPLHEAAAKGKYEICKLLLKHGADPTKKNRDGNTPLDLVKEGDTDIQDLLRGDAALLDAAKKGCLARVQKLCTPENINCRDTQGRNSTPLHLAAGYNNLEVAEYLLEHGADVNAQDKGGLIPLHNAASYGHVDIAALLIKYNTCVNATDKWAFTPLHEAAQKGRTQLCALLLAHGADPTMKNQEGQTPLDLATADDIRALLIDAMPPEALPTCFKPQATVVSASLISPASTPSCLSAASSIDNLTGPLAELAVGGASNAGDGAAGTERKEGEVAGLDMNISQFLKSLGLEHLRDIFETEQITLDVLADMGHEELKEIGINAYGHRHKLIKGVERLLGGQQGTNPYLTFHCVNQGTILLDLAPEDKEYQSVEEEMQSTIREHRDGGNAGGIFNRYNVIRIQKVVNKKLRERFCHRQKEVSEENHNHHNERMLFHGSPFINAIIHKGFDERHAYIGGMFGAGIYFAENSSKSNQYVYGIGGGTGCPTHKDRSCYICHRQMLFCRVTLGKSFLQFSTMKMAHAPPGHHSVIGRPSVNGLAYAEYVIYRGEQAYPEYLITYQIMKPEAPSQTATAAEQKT
Chain of UniProt Q5U3C3 (Q5U3C3 whole entry, looked up): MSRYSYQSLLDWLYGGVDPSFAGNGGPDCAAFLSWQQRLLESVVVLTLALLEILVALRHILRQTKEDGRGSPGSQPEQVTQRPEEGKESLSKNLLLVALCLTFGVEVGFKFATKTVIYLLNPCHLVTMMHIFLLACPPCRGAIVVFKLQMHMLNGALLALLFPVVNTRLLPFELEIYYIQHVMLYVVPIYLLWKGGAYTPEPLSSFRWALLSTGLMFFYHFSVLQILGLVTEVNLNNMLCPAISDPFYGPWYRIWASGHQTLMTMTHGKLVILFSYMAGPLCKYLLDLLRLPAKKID
Chain of UniProt Q9Y5Z9 (Q9Y5Z9 whole entry, looked up): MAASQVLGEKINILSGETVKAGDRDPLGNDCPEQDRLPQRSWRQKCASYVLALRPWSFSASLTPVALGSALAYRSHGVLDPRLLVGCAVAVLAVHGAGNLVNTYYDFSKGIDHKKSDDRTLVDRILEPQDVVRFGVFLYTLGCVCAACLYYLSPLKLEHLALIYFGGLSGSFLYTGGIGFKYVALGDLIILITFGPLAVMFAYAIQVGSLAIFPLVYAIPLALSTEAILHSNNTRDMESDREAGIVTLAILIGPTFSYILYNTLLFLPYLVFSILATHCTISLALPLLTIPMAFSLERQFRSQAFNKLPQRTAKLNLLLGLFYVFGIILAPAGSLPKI
Chain of UniProt Q01664 (Q01664 whole entry, looked up): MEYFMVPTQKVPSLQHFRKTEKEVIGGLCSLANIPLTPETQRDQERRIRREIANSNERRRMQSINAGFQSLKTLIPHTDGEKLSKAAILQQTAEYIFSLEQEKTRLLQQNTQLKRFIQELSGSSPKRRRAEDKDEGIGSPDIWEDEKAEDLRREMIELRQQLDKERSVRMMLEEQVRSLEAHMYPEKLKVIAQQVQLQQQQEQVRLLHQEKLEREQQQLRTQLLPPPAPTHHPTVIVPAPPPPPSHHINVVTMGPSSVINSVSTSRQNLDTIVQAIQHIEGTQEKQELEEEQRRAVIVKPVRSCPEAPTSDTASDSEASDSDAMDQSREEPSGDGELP
Chain of UniProt Q96BZ9 (Q96BZ9 whole entry, looked up): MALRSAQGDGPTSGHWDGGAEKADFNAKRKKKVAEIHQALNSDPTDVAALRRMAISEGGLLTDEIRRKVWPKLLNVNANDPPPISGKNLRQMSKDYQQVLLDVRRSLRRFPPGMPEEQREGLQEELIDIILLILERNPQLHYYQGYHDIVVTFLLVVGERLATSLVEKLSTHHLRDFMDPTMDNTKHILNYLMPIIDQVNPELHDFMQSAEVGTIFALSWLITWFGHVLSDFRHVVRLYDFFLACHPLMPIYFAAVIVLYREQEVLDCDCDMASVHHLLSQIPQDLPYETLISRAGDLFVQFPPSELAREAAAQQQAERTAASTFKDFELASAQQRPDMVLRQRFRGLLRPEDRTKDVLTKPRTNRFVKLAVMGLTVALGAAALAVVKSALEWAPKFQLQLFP
Chain of UniProt Q96LJ8 (Q96LJ8 whole entry, looked up): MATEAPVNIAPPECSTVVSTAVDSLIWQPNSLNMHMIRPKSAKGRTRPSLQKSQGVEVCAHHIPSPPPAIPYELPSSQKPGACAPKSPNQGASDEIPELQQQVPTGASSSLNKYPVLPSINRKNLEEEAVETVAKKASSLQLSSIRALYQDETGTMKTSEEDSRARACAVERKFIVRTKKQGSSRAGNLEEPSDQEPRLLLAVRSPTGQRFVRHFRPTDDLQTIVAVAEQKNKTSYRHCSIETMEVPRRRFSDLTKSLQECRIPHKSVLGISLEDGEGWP
Chain of UniProt Q8NDZ6 (Q8NDZ6 whole entry, looked up): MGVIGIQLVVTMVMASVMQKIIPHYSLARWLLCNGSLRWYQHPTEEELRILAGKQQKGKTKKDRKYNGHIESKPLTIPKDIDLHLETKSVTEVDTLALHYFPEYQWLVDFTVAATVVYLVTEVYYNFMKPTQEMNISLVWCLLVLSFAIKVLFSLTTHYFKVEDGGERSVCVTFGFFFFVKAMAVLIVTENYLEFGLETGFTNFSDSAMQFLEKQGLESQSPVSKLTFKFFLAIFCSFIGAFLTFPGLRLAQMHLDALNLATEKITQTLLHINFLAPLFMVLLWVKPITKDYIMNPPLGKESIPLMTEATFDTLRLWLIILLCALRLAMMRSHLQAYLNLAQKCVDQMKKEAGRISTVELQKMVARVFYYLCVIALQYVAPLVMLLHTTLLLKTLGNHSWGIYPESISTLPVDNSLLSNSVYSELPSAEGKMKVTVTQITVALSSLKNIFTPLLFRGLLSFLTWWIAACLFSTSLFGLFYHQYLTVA
Chain of UniProt A6NHL2 (A6NHL2 whole entry, looked up): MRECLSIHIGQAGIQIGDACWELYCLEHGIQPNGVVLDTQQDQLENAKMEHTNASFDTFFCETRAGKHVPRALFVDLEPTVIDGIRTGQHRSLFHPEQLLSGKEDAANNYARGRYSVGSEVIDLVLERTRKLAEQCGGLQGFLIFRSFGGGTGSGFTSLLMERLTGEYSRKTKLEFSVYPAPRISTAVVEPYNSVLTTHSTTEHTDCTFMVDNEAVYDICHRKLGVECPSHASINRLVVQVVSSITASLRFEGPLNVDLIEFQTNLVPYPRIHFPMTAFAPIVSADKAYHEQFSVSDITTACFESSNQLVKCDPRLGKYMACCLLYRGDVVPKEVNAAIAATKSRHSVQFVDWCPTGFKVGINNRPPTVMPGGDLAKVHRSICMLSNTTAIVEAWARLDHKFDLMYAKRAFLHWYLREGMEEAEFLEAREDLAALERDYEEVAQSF
Chain of UniProt Q9NRX6 (Q9NRX6 whole entry, looked up): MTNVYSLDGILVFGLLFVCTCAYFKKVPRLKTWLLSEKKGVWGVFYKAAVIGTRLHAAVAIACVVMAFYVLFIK

Compound in this assay: CN1CC[C@H](c2c(O)cc(O)c3c(=O)cc(-c4ccccc4Cl)oc23)[C@H](O)C1 [alvocidib]
Nature of the assay: log2 fold change, soluble protein after heating vs DMSO (PISA); higher = thermal stabilisation; K562 lysate, 10 uM; active = over 0.2 and 3.5 SD of the protein, either way, in both replicates (recomputed). In outline:
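Values give the log-two fold change in thermal stability against solvent controls, from duplicates. Crude K562 extract at 1 mg/mL protein, made by dounce homogenisation in PBS pH 7.4 with 1 mM MgCl2, was treated with 10 μM compound for 30 min. After 3 min heating across 48°C-58°C, aliquots were pooled, adjusted to 0.5% NP-40 at 4°C and centrifuged at 21,000xg for 90 min. The supernatant was measured by TMTpro 16plex LC-MS/MS with channel sums equalised.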
Consider TMEM132A isoform 2 (UniProt Q24JP5), for which the log2 fold change was -0.381. With UBIAD1 (UniProt Q9Y5Z9) the figure was -0.016.

On to TMEM161B (UniProt Q8NDZ6), for which the log2 fold change was -0.03.

Take TK1 (UniProt K7ERV3): the log2 fold change was -0.028. Take U2AF1L5 (UniProt P0DN76): the log2 fold change was -0.58. With TUBB4A (UniProt P04350) the figure was -0.006; with TM2D3 (UniProt Q9BRN9), -0.291. Then TUBGCP5 (UniProt Q96RT8), with -0.069; and UBXN10 (UniProt Q96LJ8), with -0.036. As to UBXN2B (UniProt Q14CS0), the log2 fold change is -0.123.

Turning to UCHL5 (UniProt Q5LJA9), the log2 fold change was 0.049.

Turning to TNFAIP3 (UniProt P21580), the log2 fold change is 0.005.

In the case of TUBB6 (UniProt K7ES63), the log2 fold change is -0.11. With TRPM4 (UniProt Q8TD43) the figure was -0.401; with TFAP4 (UniProt Q01664), -0.037; with TMEM164 (UniProt Q5U3C3), -0.393. With TTLL12 (UniProt V9GY16) the figure was 0.003; with TPM3 isoform 3 (UniProt P06753), -0.202; with TXNIP (UniProt Q9H3M7), 0.017. With TMSB4X (UniProt P62328) the figure was 0.401; with TNKS (UniProt O95271), -0.223; with TJP1 (UniProt G3V1L9), -0.09.

Regarding TPD52L2 isoform 3 (UniProt O43399), the log2 fold change was 0.127. With TSPAN3 (UniProt O60637), the log2 fold change is 0.193. Then TMEM167B (UniProt Q9NRX6), with -0.167; and TFPI (UniProt P10646), with 0.245. Take TPM1 isoform 4 (UniProt P09493): the log2 fold change was 0.017. Consider TBC1D20 isoform 3 (UniProt Q96BZ9), for which the log2 fold change was -0.011. With UBL5 (UniProt Q9BZL1) the figure was -0.117; with TUBAL3 (UniProt A6NHL2), -0.276. Then TUBB4A (UniProt M0QYM7), with -0.158.

In the case of TMEM177 (UniProt Q53S58), the log2 fold change was 0.042. With TLE3 isoform 5 (UniProt Q04726) the figure was -0.153.

For the origin of these results see the supplement of paper PMC10849652.
